Drawing on PubChem BioAssay AID463082 (The Scripps Research Institute Molecular Screening Center, 2010), this text covers inhibition for 89 molecules.

Out of some 330,000 compounds screened, about 4,900 (1.5%) were called active. The sample as a whole holds a higher share of actives than the screen did. Unmarked numbers belong to inactive results.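 The calls were made as follows: active = inhibition above the mean inhibition across the screen plus 3 SD (cut at about 25% in these data); inactive = the rest.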

One may read the inhibition as the relative decrease from the control value, in per cent.

The target of this assay is Platelet-activating factor acetylhydrolase (Homo sapiens) (UniProt Q13093). The assay is described as follows: inhibition of plasma PAF acetylhydrolase – biochemical, fluorescence polarization, human, primary screen (AID 463082).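 Also: inhibitors block binding of the rhodamine activity-based probe so polarization drops; 0% = enzyme with DMSO and 100% = wells lacking pPAFAH.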 The conditions noted are these: recombinant pPAFAH, FP-rhodamine probe fluorescence polarization; at 3.39 µM; active compounds read high.
Platelet-activating factor acetylhydrolase (Homo sapiens), sequence (Q13093 whole entry, looked up): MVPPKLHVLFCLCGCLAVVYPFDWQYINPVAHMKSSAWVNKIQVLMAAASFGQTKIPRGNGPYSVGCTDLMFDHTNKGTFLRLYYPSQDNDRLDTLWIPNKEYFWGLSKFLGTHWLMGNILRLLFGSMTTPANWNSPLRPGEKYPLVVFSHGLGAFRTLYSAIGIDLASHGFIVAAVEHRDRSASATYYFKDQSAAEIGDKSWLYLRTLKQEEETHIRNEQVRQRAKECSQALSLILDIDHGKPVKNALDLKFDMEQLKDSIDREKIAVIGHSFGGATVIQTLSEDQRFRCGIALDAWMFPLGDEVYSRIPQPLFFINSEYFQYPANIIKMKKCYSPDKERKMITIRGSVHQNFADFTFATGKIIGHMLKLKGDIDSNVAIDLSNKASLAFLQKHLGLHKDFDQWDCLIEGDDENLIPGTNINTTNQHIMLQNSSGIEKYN
For the molecule `O=C(N/N=C/c1cc2c(cc1Br)OCO2)C1COc2ccccc2O1` (centres undefined), the inhibition was 8.36%.
Take `CCCn1c(N)c(C(=O)CSc2nnc(-c3cccnc3)n2-c2ccc(C)cc2C)c(=O)[nH]c1=O`: the inhibition was 4.8%.
Take `Cc1cc(C)cc(NS(=O)(=O)c2ccc(F)cc2)c1`: the inhibition is 5.58%.
With `Cn1c(SCC(=O)Nc2ccc(N3CCOCC3)cc2)nnc1C(F)(F)F`, the inhibition is -4.91%.
As to `O=S(=O)(N/N=C\c1cccn1-c1ccccc1)c1ccc2ccccc2c1`, the inhibition is 25% (active).
Regarding `CCCCNS(=O)(=O)c1ccc2nc(SCC(=O)Nc3cc(C)cc(C)c3)[nH]c2c1`, the inhibition is -1.99%.
The result for `CC(=O)c1ccc(-c2nnc(CCC(=O)N(C)Cc3cnc4ccccn34)o2)s1` reads 3.22%; that for `COc1ccc(N2CC(C(=O)NCCN3C(=O)S/C(=C\c4cccnc4)C3=O)CC2=O)c(OC)c1` (centres undefined), 65.4% (active); that for `Cc1ccc(Nc2c(F)c(F)c(F)c(F)c2C(=O)O)c(C)c1`, 8.5%.
Consider `CCN1CCN(C(=O)CCN2C(=O)c3ccccc3C2=O)CC1`, for which the inhibition is -1.23%.
With `CCCCC1=CC2=CC(=O)C(C)(OC(=O)CC)C(=O)C2=CN1CCCOC(C)C` (centres undefined), the inhibition is -0.51%.
Take `N#Cc1c(N2CCCCC2)nc(N)c2c(N)nc(SCC(=O)O)cc12`: the inhibition was 27.8% (active).
For `CCOC(=O)[C@H]1[C@H]2COc3ccc(C)cc3[C@@H]2N2C(=O)CN(Cc3ccc(F)cc3)C(=O)[C@@]12C`, the inhibition is -0.02%.
In the case of `COc1ccccc1NC1=NC(c2ccc(Cl)cc2)N=C(N)N1` (centres undefined), the inhibition was 1.26%.
The same measure for `CC(=O)N1CCN(C(=O)c2cc(-c3ccc(Cl)s3)nc3ccccc23)CC1`: 3.56%; for `COc1ccc2nc(SCc3ccccc3)nc(C)c2c1`: 3.07%; for `CSC1=NC2(C)CCCCC2C12C=CC(=O)C=C2` (centres undefined): 5.48%.
On to `CN(C(=O)CC1C(=O)NCCN1Cc1ccc(F)cc1Cl)C1CCCCC1` (centres undefined), for which the inhibition was -3%.
The result for `O=C(CNC(=O)c1n[nH]c2ccccc12)Nc1cc(Cl)ccc1Cl` reads -4.9%; that for `COc1ccccc1C(CNC(=O)c1cccc(S(=O)(=O)Nc2ccc(F)cc2)c1)N(C)C` (centres undefined), 28.3% (active).
The same measure for `C=CCn1c(Oc2ccc(C(=O)OC)cc2)nc2c1c(=O)n(C)c(=O)n2C`: -2.33%; for `O=C(CCCN1C(=O)CCC1=O)Nc1ccc(Cl)c(C(F)(F)F)c1`: 5.28%; for `CC(C)Oc1ccccc1C(=O)NC(CO)C(=O)O` (centres undefined): 2.51%.
The same measure for `O=C(NCCc1ccccn1)c1cc(C(=O)C2CCCCC2)c[nH]1`: 4.41%; for `CCCC(C)C(=O)NCc1ccncc1` (centres undefined): -2.95%.
Regarding `CN(C(=O)COC(=O)Cc1ccccc1[N+](=O)[O-])C1CCS(=O)(=O)C1` (centres undefined), the inhibition was -1.36%.
Turning to `COC/C=C/C1=CC2=CC(=O)C(C)(OC(=O)CCC(=O)OC)C(=O)C2=CO1` (centres undefined), the inhibition is 32.3% (active).
Take `CCOC(=O)c1nc(Nc2ccc(C(=O)OC)cc2)c2ccccc2n1`: the inhibition was -0.04%.
The result for `COc1cc(OC)c(/C=N/NC(=O)c2ccc([N+](=O)[O-])cc2)cc1Br` reads 2.36%; that for `Cc1ccn2c(=O)nc(SCC(=O)NCc3ccc4c(c3)OCO4)nc2c1`, 10.4%; that for `Cc1ccc(C)c(NS(=O)(=O)c2ccc(OCC(=O)NCc3cccnc3)cc2)c1`, 26.4% (active).
The result for `O=C1CCC([N+](=O)[O-])C(c2ccccc2Br)N1` (centres undefined) reads 2.25%; that for `CCN1C(=O)[C@@H]2[C@@H](c3ccc(-c4ccc(OC)cc4)c(OC)c3)N3CCC[C@@]3(C(=O)OC)[C@@H]2C1=O`, 2.25%; that for `Cc1nc(NC(=O)c2cccc(Cl)c2)sc1-c1csc(Nc2cccc(Cl)c2)n1`, 11.3%.
Turning to `Cc1cc(=O)[nH]c(SCc2ccc(Cl)cc2)n1`, the inhibition was -2.26%.
For `O=C(c1n[nH]c2c1CCC2)N1CCCC(Nc2cccc(F)c2)C1` (centres undefined), the inhibition was -0.4%.
Turning to `CCc1ccc(N2CC(O)=C(c3nc4ccccc4c(=O)[nH]3)C2=N)cc1`, the inhibition was -1.78%.
As for `COc1ccc(C(CNC(=O)c2cccc(NS(=O)(=O)c3ccc(C)c(F)c3)c2)N2CCCC2)cc1` (centres undefined), the inhibition is 5.75%.
As to `Cc1cc(C)c(-c2c(O)c3ccccc3n(C)c2=O)c(C)c1`, the inhibition was -0.19%.
On to `COc1ccc(C(=O)/C=C/c2ccc(OC3CSC3)cc2)cc1`, for which the inhibition was 1.34%.
With `CC(C)N1CCC(=NNc2ccc([N+](=O)[O-])cc2S(=O)(=O)N2CCOCC2)CC1`, the inhibition was 5.77%.
As for `O=C1COc2ccc(C(=O)COC(=O)c3cccnc3Cl)cc2N1`, the inhibition was 3.48%.
On to `CCN(c1ccccc1)S(=O)(=O)c1cccc(C(=O)NCc2ccccc2CN2CCOCC2)c1`, for which the inhibition was 3.38%.
The same measure for `Nc1nc(Br)c2ccccc2c1-c1ccc(F)cc1`: 29.3% (active); for `O=c1oc2ccc(C#CC3(O)CCCCC3)cc2cc1-n1cc(-c2ccsc2)nn1`: -0.61%.
The result for `Cc1cc(C(=O)CSc2nc(N)cc(=O)[nH]2)c(C)n1CCc1ccc(Cl)cc1` reads 69.6% (active); that for `CC(C)CNC(=O)C(=O)Nc1ccc(N(C)C)cc1`, -8.71%.
As for `O=C(NCCCO)/C(=C\C=C\c1ccccc1)NC(=O)c1ccccc1Cl`, the inhibition is 5.51%.
As to `NC(=O)c1ccsc1NC(=O)COC(=O)COc1ccc(C=O)cc1`, the inhibition is 7.9%.
Take `CCN(CCCNC(=O)C1CCN(S(=O)(=O)c2cnc[nH]2)CC1)c1ccccc1`: the inhibition is -2.66%.
With `O=C(CCc1nnc2ccc(NCc3ccco3)nn12)Nc1cc(F)ccc1F`, the inhibition is 32.9% (active).
For `CC(C)c1ccc(NC(=S)NNc2ccc(Cl)c(C(=O)O)c2)cc1`, the inhibition was 38.3% (active).
As for `Cc1coc2c(O)cc3c(c12)OC1(N2CCCCC2)C(=O)NCCCC31` (centres undefined), the inhibition is 27.6% (active).
Take `NCCN1CCN2C(=O)CN(C(=O)c3ccccc3)CC12` (centres undefined): the inhibition is 0.84%.
Consider `CC(C)c1nc(CNC(=O)CC2C(=O)NCCN2Cc2cccc(F)c2F)cs1` (centres undefined), for which the inhibition is 3.46%.
As for `COc1ccc(CN2CC(C(=O)NCCN3CCN(c4ccccc4F)CC3)CC2=O)cc1` (centres undefined), the inhibition was -3.16%.
With `COc1cccc(/C=C2\Sc3ccc(C(=O)NCC4CCCO4)cc3N(C)C2=O)c1` (centres undefined), the inhibition was 8.27%.
The same measure for `CC(=O)N1CCN(C(=O)c2cccc(S(=O)(=O)Nc3ccc(C)cc3)c2)CC1`: 19.9%; for `OCCCC1CCCCN1Cc1nc(Cc2ccccc2Cl)no1` (centres undefined): -2.08%.
On to `CCC(C(=O)OCC(=O)Nc1ccc(C(=O)Nc2ccc(OC)cc2)cc1)c1ccccc1` (centres undefined), for which the inhibition is 2.28%.
In the case of `O=c1ccc2c(-c3ccccc3S(=O)(=O)O)c3ccc(O)c(O)c3oc-2c1O`, the inhibition is 70% (active).
Consider `COc1ccc(C)cc1NC(=O)CSc1nnc(CC(=O)Nc2ccccc2F)n1C`, for which the inhibition was 4.03%.
The result for `COc1ccccc1N1CC(O)=C(c2nc3ccccc3s2)C1=N` reads 32.9% (active); that for `CN(C)S(=O)(=O)N1CCC(Oc2cccc(C(=O)NCCCC3CCCC3)c2)CC1`, 3.19%.
Turning to `O=C(COC(=O)c1ccccc1Br)Nc1nnc(-c2ccccc2)o1`, the inhibition was 4.87%.
Take `COCCN1C(=O)C(=O)/C(=C(/O)c2ccc(S(=O)(=O)N3CCCCC3)cc2)C1c1ccc(OC)c(OC)c1` (centres undefined): the inhibition is -2.4%.
On to `Cc1cccc(CCNS(=O)(=O)c2ccc(S(=O)(=O)NC3CCCC3)cc2)c1`, for which the inhibition was 27.3% (active).
`Cc1ccc(-n2c(C)cc(/C=N/Nc3ccc([N+](=O)[O-])cn3)c2C)c(C)c1`: the inhibition is 8.84%.
With `COc1ccc(/C=C/C(=O)N2CCCC2)cc1OC`, the inhibition was 0%.
Consider `COc1ccc(/C=C(\NC(=O)c2ccccc2)C(=O)NCCN2CCOCC2)cc1OC`, for which the inhibition is 4.35%.
The same measure for `CCOC(=O)c1c(N=CN(C)C)c(C#N)c2n1CCCC2`: -0.32%; for `COc1ccc(CN2C(CC(=O)Nc3cccnc3)c3ccc(C(F)(F)F)cc3S2(=O)=O)cc1` (centres undefined): 6.11%.
The same measure for `Cc1ccc(NC(=O)CSc2nc(CSc3ccc(C)cc3)cc(=O)[nH]2)cc1`: 17.3%; for `O=C(CCN1CCN(c2ccccc2)CC1)NNC(=S)Nc1ccccc1`: 3.64%; for `Cc1ccc(S(=O)(=O)NCc2csc(C)n2)c(C)c1`: 57.6% (active).
The same measure for `CC(NC(=S)NC1CCCCC1)C(c1ccccc1)N1CCOCC1` (centres undefined): 2.17%; for `COc1cccc(CNC(=O)c2nnn(CC(=O)Nc3cc(Cl)ccc3C)c2N)c1`: -8.08%.
With `Cn1c(CCC(=O)OCC(=O)NCc2ccccc2Cl)nc(=O)c2ccccc21`, the inhibition is 1.56%.
The result for `CCCCOc1ccc(N(CC(=O)NCC2CCCO2)C(=O)CCC(=O)Nc2cc(C)ccn2)cc1` (centres undefined) reads 10.7%; that for `CC(C)n1c(=S)[nH]c2cc(C(F)(F)F)ccc21`, 3.35%.
As to `CCN(Cc1ccccc1)C(=O)CSc1nc(C)cc2c1C(=O)OC2`, the inhibition was 7%.
Regarding `COc1cc(C(=O)Nc2oc(-c3ccccc3)c(-c3ccccc3)c2C#N)cc(OC)c1OC`, the inhibition is 4.29%.
For `CC(C)(C)NC(=O)NC(=O)COC(=O)C1(C)CC1(Cl)Cl` (centres undefined), the inhibition was 4.74%.
As to `COc1ccc(C(=O)Nc2cc(C)c(NC(=O)c3ccccc3OC)cn2)cc1`, the inhibition was 2.94%.
As to `O=c1nc2s/c(=C\c3ccco3)c(=O)n2nc1Cc1ccccc1`, the inhibition was 25.7% (active).
Regarding `C=CCN1C=C2C(=O)C(C)(OC(=O)CCc3ccccc3)C(=O)C=C2C=C1c1ccc(C#N)cc1` (centres undefined), the inhibition is 12.6%.
On to `O=C(CCC1CCCCC1)Nc1cc(C(F)(F)F)ccc1N1CCOCC1`, for which the inhibition was 37.1% (active).
As for `Cc1cccc(C)c1Nc1nnc(SCC(=O)NCCCN2CCCC2=O)s1`, the inhibition is 1.62%.
Regarding `Cc1cc(/C=C(/C#N)C(=O)Nc2ccc(Cl)cc2)c(C)n1-c1cccnc1`, the inhibition is 0.95%.
